Screens (PubChem BioAssay)
NCOA2 inhibitor: human SRC2 (NCOA2) inhibition; Q15596; HEK293 GAL4-SRC2 luciferase reporter, luminescence; inhibition, % at 9 µM; 0.17% of 370,000 active; AID 651957;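 active = inhibition above the mean inhibition of all tested compounds plus 3 SD, set per campaign, cut at about 52% in these data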;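 note: 0% = DMSO treated cells and 100% = cells given Gossypol at 36 µM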
COUP-TFII inh: blocks human COUP-TFII nuclear receptor. 0.7% of 370,000 active. AID 686940. HEK293T NGFI-A luciferase reporter, luminescence. inhibition, % at 8.6 µM;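 active = inhibition above a per-plate cutoff, mean inhibition of test wells between control levels plus 3 SD, cut at about 38% in these data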;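 note: cells cotransfected with COUP-TFII expression vector driving the NGFI-A reporter; 0% = median of COUP-TF2 test wells and 100% = reporter-only cells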
LRH-1 inv ag: inverse agonists of human LRH-1 (NR5A2); O00482; HEK293T StAR-luciferase reporter, LRH-1 transfected, 24 h; inhibition, % at 3.6 µM; 0.13% of 360,000 active; AID 602396;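 active = inhibition above the mean inhibition of all tested compounds plus 3 SD, cut at about 73% in these data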;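 note: 0% = DMSO wells and 100% = reporter-only cells lacking LRH-1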
Target sequence (O00482 whole entry, looked up): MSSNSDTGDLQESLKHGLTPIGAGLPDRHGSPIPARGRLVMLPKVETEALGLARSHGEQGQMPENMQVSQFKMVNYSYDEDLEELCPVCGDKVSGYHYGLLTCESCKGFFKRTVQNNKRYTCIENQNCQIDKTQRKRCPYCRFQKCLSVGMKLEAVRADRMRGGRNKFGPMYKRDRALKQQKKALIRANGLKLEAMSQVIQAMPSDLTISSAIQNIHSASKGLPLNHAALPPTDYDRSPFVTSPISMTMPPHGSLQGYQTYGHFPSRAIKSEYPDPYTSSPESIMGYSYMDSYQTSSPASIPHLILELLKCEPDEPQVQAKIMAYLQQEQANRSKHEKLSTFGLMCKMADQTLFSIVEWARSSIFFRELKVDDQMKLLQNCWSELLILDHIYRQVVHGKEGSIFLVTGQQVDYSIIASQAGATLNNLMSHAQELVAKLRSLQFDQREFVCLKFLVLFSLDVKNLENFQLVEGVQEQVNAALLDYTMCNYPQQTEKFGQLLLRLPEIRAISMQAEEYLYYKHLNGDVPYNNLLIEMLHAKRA
SRC1 inh: inhibitors of human steroid receptor coactivator 1 (SRC1); Q15788; HEK293 GAL4-SRC1 luciferase reporter, luminescence; inhibition, % at 3.6 µM; 0.12% of 360,000 active;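 active = inhibition above the campaign mean plus 3 SD, with each screening campaign given its own cutoff, cut at about 60% in these data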;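 note: 0% = DMSO treated cells and 100% = gossypol at 36 µM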
SRC3 inh: inhibitors of human steroid receptor coactivator 3 (SRC3) | Q9Y6Q9 | HEK293 GAL4-SRC3 luciferase reporter, luminescence | inhibition, % at 3.6 µM | 0.17% of 360,000 active | AID 588352;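 active = inhibition above a per-campaign cutoff, the mean of all compounds plus 3 SD, cut at about 60% in these data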;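 note: 0% = DMSO-treated cells and 100% = gossypol-treated cells at 36 µM; higher means less SRC3-driven luciferase light from the GAL4 reporter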
The depositor's hits bear a star; / = no result given. A selection: hits, their analogues and other compounds. The true share with any hit is near 0.84%.

SMILES	NCOA2 inhibitor	COUP-TFII inh	LRH-1 inv ag	SRC1 inh	SRC3 inh
C/C(=C\c1ccc(N)cc1)c1nc2ccccc2[nH]1	-38	-22	-64	-74	-93
C=C(NC(=O)C(=C)NC(=O)c1csc(C2=NC3c4csc(n4)C4NC(=O)c5csc(n5)C(C(C)(O)C(C)O)NC(=O)C5CSC(=N5)/C(=C/C)NC(=O)C(C(C)O)NC(=O)c5csc(n5)C3(CC2)NC(=O)C(C)NC(=O)C(=C)NC(=O)C(=C)NC(=O)C(C(C)C)NC2C=Cc3c(C(C)O)cc(nc3C2O)C(=O)OC4C)n1)C(N)=O (centres undefined)	12	42*	-29	-90	-44
COc1cc2c(c(OC)c1OC)[C@@]1(c3ccccc3)CCCC[C@H]1[C@@H]2NC(=O)C(F)(F)F	3	11	/	/	/
CC1CCN(c2ccc(C(=O)O)cc2NS(=O)(=O)c2cccc3cccnc23)CC1	-21	15	/	/	/
COc1ccccc1C(=O)Nc1nc2cc3c(cc2s1)OCCO3	/	/	-144	-110	-113
COc1ccc(N=C(NN)c2ccc3ccccc3n2)cc1	63*	75*	77*	54	46
O=C(CCSc1ccccc1)Nc1ccc(S(=O)(=O)N2CCOCC2)cc1	-8	2	-20	-4	-16
CCCCC(=O)NC(c1ccc(OC)cc1)c1ccc2cccnc2c1O (centres undefined)	5	12	103*	14	36
O=C(CCCN1C(=O)/C(=C/c2ccccc2Cl)SC1=S)N1CCCC1	33	25	0	-15	-9
COc1ccc(CCN2C(=O)CSC2c2ccc(OC)c(OC)c2)cc1OC (centres undefined)	-23	0	4	3	10
COc1cccc2[nH]c(=O)c(-c3ccccc3)cc12	-44	-31	-98	-61	83*
CC(=O)Nc1cccc(-c2cc(NC(C)=O)c3ncc(-c4ccc(F)cc4)n3c2)c1	54*	-15	36	9	2
COc1cc(C2c3cc4c(cc3C(OC3OC5COC(c6cccs6)OC5C(O)C3O)C3COC(=O)C23)OCO4)cc(OC)c1O (centres undefined)	-3	-22	65	81*	77*
CC(C)(C)c1ccc(C(=O)CCC(=O)OCC(=O)NCCc2ccc(S(N)(=O)=O)cc2)cc1	54*	29	26	-3	-2
c1ccc(Nc2nc(NCC3CCCO3)c3ccccc3n2)cc1 (centres undefined)	6	36	16	-1	14
C/C(=C/c1c[n+](Cc2ccc3c(c2)OCO3)c(N)[nH]1)Cn1[nH]c(=O)n(-c2ccccc2)c1=O	-13	0	/	/	/
CC1=CC(C)(C)Nc2ccc(OC(=O)c3ccco3)cc21	55*	13	21	10	-2
Cc1cc(C)cc(C(O)c2ncc(-c3ccccc3F)[nH]2)c1 (centres undefined)	0	1	10	14	10
O=C(O)CCSc1nc2ccccc2s1	78*	35	-4	19	16
COC(=O)[C@]12C[C@H](CC(=O)N3CCSCC3)C(=O)N(Cc3ccco3)C1=C[C@H](C1CCCC1)O[C@@H]2C	-4	5	/	/	/
CCN(CC)c1ccc(NC(=O)CCCCC(=O)Nc2ccc(N(CC)CC)cc2)cc1	57*	31	3	6	32
COc1ccc(C(=O)NC2CC3CCCC(C2)N3CC(C)C)cc1 (centres undefined)	95*	-14	9	2	5
COc1cc(C#Cc2c(-c3cncn3C)n(C)c3ccc(-c4cnc(N5CCOCC5)nc4)cc23)cc(OC)c1	-69	-37	-49	-30	-45
CCCN1CC(=O)N2[C@H](C[C@@]3(n4ccc5ccccc54)c4ccccc4N(S(=O)(=O)c4ccccc4)[C@@H]23)C1=O	3	-9	/	/	/
COc1ccc(C(=O)NCCNc2nc3cc(C)cc(C)c3cc2C#N)c(OC)c1	77*	10	30	/	/
SMILES	NCOA2 inhibitor	COUP-TFII inh	LRH-1 inv ag	SRC1 inh	SRC3 inh
Cc1ccc(-c2noc(CCC(=O)NCC3CCCO3)n2)cc1 (centres undefined)	24	1	2	-6	5
CCOC(=O)C(C(C)=O)c1c(Br)c(O)c(O)c2c(C(=O)c3ccc(C)cc3)coc12 (centres undefined)	-1	31	67	59	80*
CCCS(=O)(=O)Nc1ccc(Nc2c3ccccc3nc3ccccc23)c(OC)c1	-25	-68	33	66*	70*
Nc1[nH]c(C(=O)c2ccccc2)c(-c2ccccc2Cl)c1C(=O)NCCc1c[nH]c2ccccc12	-5	16	/	/	/
COc1cc([C@@H]2c3cc4c(cc3[C@@H](O[C@@H]3O[C@@H]5CO[C@@H](C)O[C@H]5[C@H](O)[C@H]3O)[C@H]3COC(=O)[C@H]23)OCO4)cc(OC)c1O	-24	-53	61	80*	65*
O=c1ccc2ccccc2c2ccccc12	70*	1	93*	64*	75*
O=c1c2ccccc2nc2c3ccccc3cnn12	-41	-30	-69	-36	-26
Cc1ccc(OCC(=O)Nc2ccc(N3CCN(C(=O)c4ccco4)CC3)cc2)cc1C	18	22	10	-2	15
O=C(Nc1ccccc1)C1=C(c2ccccc2)S(=O)(=O)CCS1(=O)=O	54*	24	0	-31	-24
CC(=NNC(=S)Nc1cccc(Cl)c1)c1ccccn1	30	8	46	58	67*
Cc1ccc(/C=C2\SC(=S)N(CCCC(=O)Nc3ccccc3C(=O)O)C2=O)cc1	66*	15	5	23	18
CN1OC[C@@H]2CN[C@H](c3ccc(-c4cc5ccccc5o4)cc3)C[C@@H]21	/	/	91*	87*	87*
Cc1ccc(Cc2c(-c3ccco3)nc3c(C)cc(Br)cn23)cc1	-46	7	36	-55	-36
C(=N\Nc1nc2ccccc2[nH]1)/c1ccc2c(c1)OCCO2	-7	9	-157	-86	-58
OCC1OC(n2ccc3c2ncn2ncnc32)C(O)C1O (centres undefined)	37	15	65	62*	53
CN(c1cccnc1)c1ncnc2[nH]ncc12	24	26	9	18	-1
O=C1CCN(S(=O)(=O)c2ccccc2)CCN1CCOCc1ccc(C(F)(F)F)cc1	25	20	6	13	-3
COc1cccc(/C=N/NC(=O)c2c(C)nc3ccc(Cl)cn23)c1O	15	-20	90*	47	78*
CCc1ccc(C2=NNC(=Nc3cccc(S(=O)(=O)N(C)C)c3)SC2)cc1	24	41*	22	11	14
CCOC(=O)[C@]12CCCCC/C=C\1N(CCc1ccc(Cl)cc1)C(=O)[C@H]2CC(=O)NCc1ccc(C)o1	-12	-1	/	/	/
CC(=O)Nc1ccc(NC(=O)c2nc(S(=O)(=O)Cc3cccc(C)c3)ncc2Cl)cc1	83*	-4	-55	-40	-49
CCCCCCCCN1C(=O)[C@@H](CC(=O)N2CCC(c3ccccc3)CC2)C[C@@]2(C(=O)OC)C1=C[C@H](C1CCCC1)O[C@@H]2C	-63	3	/	/	/
CCC(=O)N1CCCC(C(=O)NS(=O)(=O)c2cc(C)c(Cl)cc2C)CC1 (centres undefined)	11	0	-18	4	-12
COc1ccc(-c2nnn(CC(=O)N(Cc3ccccc3Cl)C(C(=O)NCC3CCCO3)c3ccco3)n2)cc1OC (centres undefined)	95*	7	-14	-11	11
